# High-throughput results (PubChem BioAssay)
# An excerpt weighted towards active compounds, which were near 4.1% of everything screened.
# tim23-1 inh: growth inhibitors of tim23-1 mutant yeast; inhibition, % at 20 µM; S. cerevisiae tim23-1 growth, BacTiter-Glo luminescence, 24 h; 330,000 compounds, 1.3% hits;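 active = growth inhibition of the mutant yeast at or above 50%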;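 also: temperature-sensitive mutant grown at 25 °C; plate controls were DMSO-treated mutant yeast for no effect and medium wells lacking yeast for full effect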
# NALP1 yeast inh: blocks the NALP1 inflammasome reconstituted in yeast; S. cerevisiae NALP1/ASC/caspase-1 growth, X-gal OD620, 72 h; inhibition, % at 10 µM; 280,000 compounds, 0.61% hits; AID 2071; in the data active = inhibition mostly above about 24%, no sharp cut-off; inactive = mostly below about 32%
# NALP3 yeast inh: blocks the NALP3 inflammasome reconstituted in yeast; AID 2825; 330,000 compounds, 0.39% hits; Yeast reconstituted NLRP3/ASC/caspase-1, beta-gal luminescence, 24 h; inhibition, % at 10 µM;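 active = inhibition of 50% or more; inactive = inhibition below 50%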;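 also: plate controls were induced DMSO wells for no effect and uninduced yeast grown without galactose for full effect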
# tim10-1 inh: tim10-1 yeast growth inhibition. 330,000 compounds, 2.2% hits. inhibition, % at 20 µM. S. cerevisiae tim10-1 ts strain growth, BacTiter-Glo, 24 h;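 active = inhibition of at least 40%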;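 also: mutant grown at 25 °C; 0% = DMSO wells with yeast and 100% = wells holding no yeast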
# TIM10 inh: TIM10 yeast growth inhibition; 330,000 compounds, 1.4% hits; inhibition, % at 10 µM; S. cerevisiae TIM10 strain growth, BacTiter-Glo luminescence, 24 h;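 active = inhibition of 40% or more at the single tested concentration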;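 also: wild-type TIM10 isogenic control strain grown at permissive 25 °C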
# tim10-1 conf: confirmation of tim10-1 mutant yeast growth inhibitors; AID 463213; 7,400 compounds, 56% hits; inhibition, % at 20 µM; shares compounds with tim10-1 inh; S. cerevisiae tim10-1 ts strain growth, BacTiter-Glo, 24 h;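 active = inhibition of yeast growth at or above a set limit in either of two repeat tests at 20 µM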;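 also: tim10-1 mutant grown at permissive 25 °C to find synthetic lethal compounds; 0% = DMSO yeast wells and 100% = medium wells without yeast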
# tim10 confirm: TIM10 yeast growth inhibition, confirmed | shares compounds with TIM10 inh | 4,600 compounds, 63% hits | AID 463215 | inhibition, % at 10 µM | S. cerevisiae tim10 strain growth, BacTiter-Glo luminescence, 24 h;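 active = inhibition of yeast growth at or above a set limit in either of two replicates at 10 µM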;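 also: this counterscreen used the strain with wild-type TIM10; 0% = yeast with DMSO and 100% = medium wells lacking yeast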
# tim23-1 conf: tim23-1 yeast growth inhibition, confirmed. S. cerevisiae tim23-1 growth, BacTiter-Glo luminescence, 24 h. shares compounds with tim23-1 inh. 4,400 compounds, 83% hits. inhibition, % at 20 µM. AID 463218;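 active = inhibition above about 39% in either of two replicate wells at 20 µM, limit read from the data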;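 also: temperature-sensitive tim23-1 mutant grown at 25 °C; 0% = DMSO wells with yeast and 100% = medium wells without yeast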
# An asterisk follows results filed as active; . = no result given.
SMILES,tim23-1 inh,NALP1 yeast inh,NALP3 yeast inh,tim10-1 inh,TIM10 inh,tim10-1 conf,tim10 confirm,tim23-1 conf
COc1ccc(NC(=O)CSc2nnc(CC(=O)Nc3ccc(F)cc3)n2C)cc1,4.2,6.2,7.0,-17.8,3.6,.,.,.
N/C(=N\OC(=O)Nc1ccccc1)c1cccc(C(F)(F)F)c1,63.7*,2.9,6.9,53.6*,14.2,41.1*,.,49.1*
N/C(Cc1cccc2ccccc12)=N\OC(=O)c1ccccc1F,66.8*,17.3,12.4,55.5*,61.0*,49.5*,71.3*,75.6*
CCC(C)N(C(=O)CSc1nnc(-c2ccco2)n1C)C1CCS(=O)(=O)C1 (stereo unspecified),11.5,.,-2.9,9.0,7.8,.,.,.
O=C(O)CCN=CC1=C(O)CC(c2ccccc2)CC1=O (stereo unspecified),-3.4,12.0,-2.0,-19.4,12.6,.,.,.
Cc1cccc(/C(N)=N/OC(=O)CCc2ccccc2)c1,63.0*,3.7,20.5,58.9*,52.6*,52.0*,46.2*,45.8*
NS(=O)(=O)c1ccc(CCNCc2ccccc2OCc2ccc(F)cc2)cc1,6.3,31.0,4.9,15.1,-13.4,.,.,.
Cc1c(C#N)c(N=CN(C)C)c(C(=O)c2ccc(Br)cc2)n1-c1ccccc1,55.7*,-22.7,7.4,41.0*,41.9*,24.6,22.1,35.4
O=c1[nH]c(Sc2ccc([N+](=O)[O-])cc2[N+](=O)[O-])nc2ccccc12,68.4*,.,15.5,44.7*,29.1,37.8*,.,52.5*
O=C(CCOc1ccc(F)cc1)Nc1nccs1,-6.6,27.5,6.2,10.3,-18.7,.,.,.
COc1ccccc1C(=O)OC(C)CN1CCN(C)CC1 (stereo unspecified),-2.5,11.3,1.8,-18.1,-4.5,.,.,.
COc1ccc2sc3ccccc3c(=O)c2c1OC,57.7*,1.1,20.2,40.8*,52.3*,56.8*,50.2*,64.1*
Cc1ccc(C)c(C(=O)O/N=C(\N)c2ccc(Br)cc2)c1,86.0*,3.2,32.7,56.8*,86.8*,33.3*,87.3*,60.6*
Cc1cc2n(n1)C(c1ccco1)Nc1ccccc1-2 (stereo unspecified),21.3,28.3,11.3,14.9,6.7,.,.,.
O=C(O)C1CCCCC1C(=O)Nc1cccc(Br)c1 (stereo unspecified),9.8,.,8.0,-14.4,-9.1,.,.,.
CC(=O)Cc1nsc(NC(=O)c2ccc(-c3ccccc3Cl)o2)n1,51.0*,30.2,10.9,48.5*,25.4,43.4*,.,51.4*
COc1ccc(OCC(O)CNC(=O)Nc2cc(F)ccc2C)cc1 (stereo unspecified),0.6,10.6,15.2,12.7,-9.1,.,.,.
Nc1c2c(nc3ccccc13)CSCC2,10.9,.,-3.3,8.0,7.2,.,.,.
Cc1ccccc1OCCN1C(=O)C(=O)c2cccc(C)c21,60.3*,35.1,19.5,44.9*,22.8,25.5,.,33.2
CCOc1ccccc1Nc1nnc(SC(C)C(=O)Nc2nc(-c3ccccc3)cs2)s1 (stereo unspecified),11.7,15.8,18.3,6.6,2.7,.,.,.
Cc1cc(C)nc(Sc2ccc(C=O)cc2[N+](=O)[O-])n1,15.1,1.9,0.9,19.3,11.2,.,.,.
O=C(C1CCC1)N1CCc2cc(S(=O)(=O)N3CCCCC3)ccc21,19.0,2.1,24.9,28.8,9.2,.,.,.
CC(C)c1ccc(N=c2c([N+](=O)[O-])nn(-c3ccc4c(c3)OCCO4)n2O)cc1,29.7,7.7,-28.2,22.3,23.6,.,.,.
COc1ccc(C(=O)O/N=C(\N)c2ccccc2)cc1,79.8*,13.7,34.8,70.7*,57.5*,68.0*,56.4*,78.8*
Cc1ccc(NC(=O)Cn2nnc(C(=O)NCc3cccs3)c2N)cc1F,-17.9,24.1,20.4,-2.3,6.7,.,.,.
CCOC(=O)[C@@H]1[C@H]2COc3cc(OC)ccc3[C@H]2N2C(=O)N(c3ccc(C(F)(F)F)cc3)C(=O)[C@]12C,83.8*,.,46.6,77.0*,75.0*,84.2*,73.5*,86.5*
